ROC1-CUL1 inh – human ROC1-CUL1 E3 ligase inhibition; AID 1347404; hit rate 0.6% among 140,000; in vitro K48 di-Ub FRET, acceptor:donor ratio, 45 min; inhibition, % at 10 µM; P62877+Q13616; in the data active = inhibition above about 25%
Large screens that a line does not name were inactive. This is one part of a sample in which hits are shown more often than they occur.

Cc1cc(OCC(=O)Oc2ccc(Cl)cc2)ccc1Br	none
Cc1nc(C2CCNCC2)cc(N2CCC3(C=Cc4ccccc43)CC2)n1	none
CCOc1c(Br)cc(CNc2cc(Cl)ccc2C)cc1OC	none
O=[N+]([O-])c1cc(-c2ccncn2)sc1[N+](=O)[O-]	ROC1-CUL1 inh 41
Clc1ccc(-c2ccncn2)cc1Cl	none
CCc1ccc(C2c3c(n[nH]c3-c3ccc(Br)cc3)OC(=N)C2C#N)cc1 (stereo not given)	none
CC(=O)NC1C(=O)N(c2ccccc2)N=C1C (stereo not given)	none
CC(C)(C)c1ccc(C(=O)OCc2ccc(Cl)cc2)cc1	none
Cc1ccccc1S(=O)(=O)NCCC(C)C	none
CCCNS(=O)(=O)c1cccc2c(N)cccc12	ROC1-CUL1 inh 57.5
O=C1C(=Cc2ccc(N3CCCCCC3)o2)C(=O)c2ccccc21	none
Cc1sc2[nH]c(=S)n(-c3ccc(Cl)cc3)c(=O)c2c1C	none
CCCCCOc1ccccc1C1Oc2nc(SC)nnc2-c2ccccc2N1C(=O)CC (stereo not given)	none
CCCCS(=O)(=O)Nc1cccc(OC)c1	none
CSc1c(CC(=O)NC(C)(C)CO)n(Cc2ccccc2)c2ccccc12	none
CCOc1c(Cl)cc(C(=O)Nc2ccc(Br)cc2)cc1Cl	none
Cc1ccccc1Sc1ccc([N+](=O)[O-])cn1	none
O=C(CN1C(=O)S/C(=C\c2cccn2-c2cccc(C(=O)O)c2)C1=O)Nc1ccc(Cl)cc1	ROC1-CUL1 inh 49
CCCc1nn2c(=O)cc(N3CCCCC3)nc2s1	none
CCOC(=O)c1ccc(NC(c2ccccc2)c2ccc3cccnc3c2O)cc1 (stereo not given)	none
CCC(=O)Nc1ccc(S(N)(=O)=O)cc1	none
COc1nsc(=Nc2ccccc2)n1C(=O)c1ccccc1	none
CC(Nc1ccc(-c2nc(Cc3ccccc3)no2)cn1)c1nncn1C (stereo not given)	none
O=C(Nc1cccc(Cl)c1)Nc1ccccc1C(=O)O	none
CSc1nc2sc3c(c2c(=O)n1-c1ccccc1C)CC(C)(C)OC3	none
Cc1ccc(/C=C2/C(=O)N(C)C(=S)N2C)cc1	none
Cc1ccc2cc(C3=CCC(=O)O3)ccc2c1	none
CN(C)Cc1c(O)ccc2occ(C(=O)c3cccs3)c12	none
C=CCN1C(=O)/C(=C\c2ccc(N(C)C)cc2)N=C1SCC(=O)Nc1ccccc1	none
CCC(C)NS(=O)(=O)c1ccc(OC)c(C(=O)O)c1 (stereo not given)	none
CCN1/C(=C\C=C/C2C=Cc3ccccc3N2CC)C=Cc2ccccc21 (stereo not given)	ROC1-CUL1 inh 57
Cc1nnc(NC(=O)NC2CCN(C(=O)c3ccco3)CC2)s1	none
Cc1nc(N2CCc3ccccc32)nc2c1C(=O)CC(C)(C)C2	none
N#CC1C(=N)Oc2c(c(=O)[nH]c3ccccc23)C1c1ccc(F)cc1 (stereo not given)	none
CCOc1c(/C=C(\C#N)C(N)=O)c2ccccc2n1CC	none
COc1ccc(CC(=O)Nc2nnc(C34CC5CC(CC(C5)C3)C4)s2)cc1	none
COc1cc(C(c2c(C)[nH][nH]c2=O)c2c(C)[nH][nH]c2=O)ccc1OC(=O)c1ccccc1F	none
CC(C)CCCC(C)C1CCC2C3CC([N+](=O)[O-])=C4C[C@@H](Cl)CCC4(C)C3CCC12C (stereo not given in full)	none
COc1nc2ccc(F)c(N)c2s1	none
O=C1NC(=S)N(c2cccc(Br)c2)C(=O)/C1=C/c1cc(I)c(O)c(I)c1	ROC1-CUL1 inh 27
Cc1cc(C)cc(N2C(=O)NC(=O)/C(=C\c3ccc(Br)o3)C2=O)c1	ROC1-CUL1 inh 94
CC(=O)c1ccc2c(c1)C1C=CCC1C(c1cccc(Cl)c1Cl)N2 (stereo not given)	none
CNc1ncnc(Sc2c(Br)c(=O)n(C)c(=O)n2C)c1N	ROC1-CUL1 inh 80.5
CCOC(=O)C1=C(c2ccccc2)N=c2s/c(=C/c3ccccc3O)c(=O)n2C1c1ccc2c(c1)OCO2 (stereo not given)	none
CN1c2ccccc2N(C)C1c1cccs1	none
COc1ccc(OC)c(-c2csc(NC(=O)c3ccc(COc4ccccc4Br)cc3)n2)c1	none
CC1=NN(c2nc(-c3ccc(Br)cc3)cs2)C(=O)C1N=Nc1nccs1 (stereo not given)	ROC1-CUL1 inh 77.5
